# According to PubChem BioAssay (NCI):
# This is part of a sample that, as a whole, favours compounds with a hit. Of some 79,000 tested, about 15% had one in any assay. Values without a mark were called inactive. The source made the active and inactive calls. Cut-off read from the data, not from the text of the source: active = growth inhibition above about 70%; inactive = the rest.
# Columns and labels:
# [1] = NCI Yeast Anticancer Drug Screen. Data for the rad52 strain (AID 147);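 note: 0% = growth of vehicle-treated control cultures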; conditions: S. cerevisiae rad52 mutant growth inhibition, hits give high values
# Summary of the method: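 Yeast strain carrying a DNA damage repair alteration was exposed to test compounds. Growth inhibition was measured relative to vehicle-treated controls.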
# [2] = NCI Yeast Anticancer Drug Screen. Data for the wt1 strain (AID 149);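 note: 0% = growth of vehicle-treated wt1 cultures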; conditions: S. cerevisiae wt1 strain (SPY 50644) growth inhibition, hits give high values
# Summary of the method: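 Growth inhibition read against vehicle controls after compound exposure of the wt1 yeast strain.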
# [3] = NCI Yeast Anticancer Drug Screen. Data for the rad50EPP+ strain (AID 151);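 note: 0% = growth of vehicle-treated control cultures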; conditions: S. cerevisiae rad50 mutant strain, hits give high values
# Summary of the method: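 Yeast strain carrying rad50 alteration (rad50EPP+) exposed to compounds; growth inhibition measured relative to vehicle-treated controls.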
# [4] = NCI Yeast Anticancer Drug Screen. Data for the mgt1 strain (AID 153); conditions: S. cerevisiae mgt1 mutant growth inhibition, hits give high values
# Summary of the method: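 Yeast mgt1 strain (DNA repair/cell-cycle alteration panel) exposed to compounds; growth inhibition measured relative to vehicle-treated controls.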
# [5] = NCI Yeast Anticancer Drug Screen. Data for the rad50 strain (AID 155);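 note: 0% = growth of vehicle-only cultures of the same strain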; conditions: S. cerevisiae rad50 strain growth inhibition, hits give high values
# Summary of the method: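 Readout: growth inhibition relative to vehicle-treated cultures. Compound exposure was carried out in a genetically defined yeast strain deficient in DNA damage repair.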
# [6] = NCI Yeast Anticancer Drug Screen. Data for the mec2-1 strain (AID 157); conditions: S. cerevisiae mec2-1 strain, hits give high values
# Summary of the method: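 mec2-1 yeast strain, carrying an alteration in DNA damage repair or cell cycle control, was exposed to compounds; growth inhibition was measured relative to vehicle-treated controls.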
# [7] = NCI Yeast Anticancer Drug Screen. Data for the sgs1 mgt1 strain (AID 161);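 note: 0% = growth of cultures given vehicle only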; conditions: S. cerevisiae sgs1 mgt1 strain, hits give high values
# Summary of the method: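 Growth of a repair-deficient yeast mutant was monitored after compound treatment and expressed as inhibition relative to vehicle-treated cultures.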
# [8] = NCI Yeast Anticancer Drug Screen. Data for the CLN2oe strain (AID 163);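 note: 0% = growth of vehicle-only control cultures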; conditions: S. cerevisiae CLN2oe strain, hits give high values
# Summary of the method: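 Yeast cells carrying a defined cell-cycle control alteration were exposed to test compounds. Growth inhibition was scored against vehicle-treated control cultures.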
# [9] = NCI Yeast Anticancer Drug Screen. Data for the cln2 rad14 strain (AID 165);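 note: 0% = growth equal to vehicle treated cultures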; conditions: S. cerevisiae cln2 rad14 strain, hits give high values
# Summary of the method: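 Yeast carrying cln2 and rad14 alterations (cell cycle control and DNA damage repair) were exposed to compounds. Growth inhibition was measured against vehicle-treated controls.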
# [10] = NCI Yeast Anticancer Drug Screen. Data for the bub3 strain (AID 167); conditions: S. cerevisiae bub3 mutant strain, hits give high values
# Summary of the method: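 Readout: yeast growth inhibition, expressed relative to vehicle-only wells. The test organism is a mutant strain from a panel with lesions in DNA repair or checkpoint genes.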
# [11] = NCI Yeast Anticancer Drug Screen. Data for the wt2 strain (AID 169);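 note: 0% = growth of vehicle-treated yeast cultures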; conditions: S. cerevisiae wt2 strain growth inhibition, hits give high values
# Summary of the method: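 Yeast cells were exposed to test compounds, and growth inhibition was measured relative to vehicle-treated controls.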
# [12] = NCI Yeast Anticancer Drug Screen. Data for the sgs1 strain (AID 173);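 note: 0% = growth of vehicle-only control cultures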; conditions: S. cerevisiae sgs1 mutant, hits give high values
# Summary of the method: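 Yeast mutant strains carrying defined defects in DNA damage repair or cell cycle control were exposed to test compounds. Growth inhibition was scored against vehicle-treated controls.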
# [13] = NCI Yeast Anticancer Drug Screen. Data for the mlh1 rad18 strain (AID 175); conditions: S. cerevisiae mlh1 rad18 strain growth inhibition, hits give high values
# Summary of the method: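 Growth inhibition of the yeast strain was measured after compound exposure and expressed relative to vehicle-treated controls. The strain carries defined defects in DNA damage repair.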
# [14] = NCI Yeast Anticancer Drug Screen. Data for the rad14 strain (AID 159);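 note: 0% = growth of vehicle-treated control cultures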; conditions: S. cerevisiae rad14 strain growth inhibition, hits give high values
# Summary of the method: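 Growth inhibition vs vehicle controls; genetically altered yeast strain (DNA damage repair defect) treated with test compounds.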
# [15] = NCI Yeast Anticancer Drug Screen. Data for the mlh1 strain (AID 171);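 note: 0% = growth of vehicle-treated control cultures of the same strain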; conditions: S. cerevisiae mlh1 strain growth inhibition, hits give high values
# Summary of the method: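 Yeast carrying a defined genetic alteration in DNA damage repair or cell cycle control were exposed to test compounds. Growth inhibition was measured relative to vehicle-treated controls.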
# [16] = NCI Yeast Anticancer Drug Screen. Data for the rad18 strain (AID 177); conditions: S. cerevisiae rad18 mutant growth inhibition, hits give high values
# Summary of the method: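 Yeast carrying a defined DNA damage repair alteration were exposed to compounds. Growth inhibition was expressed relative to vehicle-treated controls.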
# [17] = at 5.0 µM (retest, dose inferred, filed as 0.5)
# [18] = at 50.0 µM (retest, dose inferred, filed as 5.0)
smiles,measurement,setting,value
Oc1ccc(NCn2c(=S)sc3ccccc32)cc1,growth inhibition,[1]; at 1.2 µM,-1%
same,growth inhibition,[1]; at 3.7 µM,-10%
same,growth inhibition,[1]; at 11.0 µM,-7%
same,growth inhibition,[1]; at 33.0 µM,38%
same,growth inhibition,[1]; at 100.0 µM,97% (active)
same,growth inhibition,[2]; at 1.2 µM,-24%
same,growth inhibition,[2]; at 3.7 µM,-17%
same,growth inhibition,[2]; at 11.0 µM,-16%
same,growth inhibition,[2]; at 33.0 µM,29%
same,growth inhibition,[2]; at 100.0 µM,97% (active)
same,growth inhibition,[3]; at 1.2 µM,-6%
same,growth inhibition,[3]; at 3.7 µM,-21%
same,growth inhibition,[3]; at 11.0 µM,-25%
same,growth inhibition,[3]; at 33.0 µM,-16%
same,growth inhibition,[3]; at 100.0 µM,82% (active)
same,growth inhibition,[4]; at 1.2 µM,14%
same,growth inhibition,[4]; at 3.7 µM,17%
same,growth inhibition,[4]; at 11.0 µM,37%
same,growth inhibition,[4]; at 33.0 µM,87% (active)
same,growth inhibition,[4]; at 100.0 µM,98% (active)
same,growth inhibition,[5]; at 1.2 µM,-2%
same,growth inhibition,[5]; at 3.7 µM,12%
same,growth inhibition,[5]; [17],62%
same,growth inhibition,[5]; at 11.0 µM,5%
same,growth inhibition,[5]; at 33.0 µM,42%
same,growth inhibition,[5]; [18],100% (active)
same,growth inhibition,[5]; at 50.0 µM,58.5%
same,growth inhibition,[5]; at 100.0 µM,95% (active)
same,growth inhibition,[6]; at 1.2 µM,19%
same,growth inhibition,[6]; at 3.7 µM,27%
same,growth inhibition,[6]; [17],63%
same,growth inhibition,[6]; at 11.0 µM,26%
same,growth inhibition,[6]; at 33.0 µM,84% (active)
same,growth inhibition,[6]; [18],100% (active)
same,growth inhibition,[6]; at 50.0 µM,73.8% (active)
same,growth inhibition,[6]; at 100.0 µM,99% (active)
same,growth inhibition,[7]; [17],2%
same,growth inhibition,[7]; [18],99% (active)
same,growth inhibition,[7]; at 50.0 µM,91.2% (active)
same,growth inhibition,[8]; at 1.2 µM,-16%
same,growth inhibition,[8]; at 3.7 µM,-13%
same,growth inhibition,[8]; at 11.0 µM,-32%
same,growth inhibition,[8]; at 33.0 µM,34%
same,growth inhibition,[8]; at 100.0 µM,97% (active)
same,growth inhibition,[9]; [17],58%
same,growth inhibition,[9]; [18],98% (active)
same,growth inhibition,[9]; at 50.0 µM,40%
same,growth inhibition,[10]; at 1.2 µM,14%
same,growth inhibition,[10]; at 3.7 µM,32%
same,growth inhibition,[10]; [17],32%
same,growth inhibition,[10]; at 11.0 µM,26%
same,growth inhibition,[10]; at 33.0 µM,68%
same,growth inhibition,[10]; [18],98% (active)
same,growth inhibition,[10]; at 50.0 µM,73.2% (active)
same,growth inhibition,[10]; at 100.0 µM,98% (active)
same,growth inhibition,[11]; at 1.2 µM,-28%
same,growth inhibition,[11]; at 3.7 µM,-14%
same,growth inhibition,[11]; at 11.0 µM,-10%
same,growth inhibition,[11]; at 33.0 µM,64%
same,growth inhibition,[11]; at 100.0 µM,97% (active)
same,growth inhibition,[12]; at 1.2 µM,4%
same,growth inhibition,[12]; at 3.7 µM,5%
same,growth inhibition,[12]; at 11.0 µM,4%
same,growth inhibition,[12]; at 33.0 µM,69%
same,growth inhibition,[12]; at 100.0 µM,96% (active)
same,growth inhibition,[13]; [17],51%
same,growth inhibition,[13]; [18],100% (active)
same,growth inhibition,[13]; at 50.0 µM,63%
Nc1ncncc1C(C1=C(O)COC1=O)C1=C(O)COC1=O,growth inhibition,[1]; at 1.2 µM,2%
same,growth inhibition,[1]; at 3.7 µM,-1%
same,growth inhibition,[1]; at 11.0 µM,-1%
same,growth inhibition,[1]; at 33.0 µM,-2%
same,growth inhibition,[1]; at 100.0 µM,0%
same,growth inhibition,[2]; at 1.2 µM,1%
same,growth inhibition,[2]; at 3.7 µM,4%
same,growth inhibition,[2]; at 11.0 µM,-3%
same,growth inhibition,[2]; at 33.0 µM,0%
same,growth inhibition,[2]; at 100.0 µM,1%
same,growth inhibition,[4]; at 1.2 µM,-2%
same,growth inhibition,[4]; at 3.7 µM,-4%
same,growth inhibition,[4]; at 11.0 µM,-6%
same,growth inhibition,[4]; at 33.0 µM,-2%
same,growth inhibition,[4]; at 100.0 µM,-2%
same,growth inhibition,[5]; at 1.2 µM,2%
same,growth inhibition,[5]; at 3.7 µM,2%
same,growth inhibition,[5]; [17],-10%
same,growth inhibition,[5]; at 11.0 µM,-2%
same,growth inhibition,[5]; at 33.0 µM,0%
same,growth inhibition,[5]; [18],15%
same,growth inhibition,[5]; at 50.0 µM,8.05%
same,growth inhibition,[5]; at 100.0 µM,1%
same,growth inhibition,[6]; at 1.2 µM,4%
same,growth inhibition,[6]; at 3.7 µM,7%
same,growth inhibition,[6]; [17],-15%
same,growth inhibition,[6]; at 11.0 µM,8%
same,growth inhibition,[6]; at 33.0 µM,8%
same,growth inhibition,[6]; [18],-16%
same,growth inhibition,[6]; at 50.0 µM,5.95%
same,growth inhibition,[6]; at 100.0 µM,0%
same,growth inhibition,[14]; at 1.2 µM,-2%
same,growth inhibition,[14]; at 3.7 µM,-4%
same,growth inhibition,[14]; at 11.0 µM,-2%
same,growth inhibition,[14]; at 33.0 µM,-5%
same,growth inhibition,[14]; at 100.0 µM,-2%
same,growth inhibition,[7]; [17],-10%
same,growth inhibition,[7]; [18],13%
same,growth inhibition,[7]; at 50.0 µM,8%
same,growth inhibition,[8]; at 1.2 µM,-7%
same,growth inhibition,[8]; at 3.7 µM,-16%
same,growth inhibition,[8]; at 11.0 µM,-6%
same,growth inhibition,[8]; at 33.0 µM,-8%
same,growth inhibition,[8]; at 100.0 µM,-8%
same,growth inhibition,[9]; [17],-5%
same,growth inhibition,[9]; [18],0%
same,growth inhibition,[9]; at 50.0 µM,35.1%
same,growth inhibition,[10]; at 1.2 µM,-2%
same,growth inhibition,[10]; at 3.7 µM,-1%
same,growth inhibition,[10]; [17],1%
same,growth inhibition,[10]; at 11.0 µM,-1%
same,growth inhibition,[10]; at 33.0 µM,-2%
same,growth inhibition,[10]; [18],19%
same,growth inhibition,[10]; at 50.0 µM,-6.55%
same,growth inhibition,[10]; at 100.0 µM,-8%
same,growth inhibition,[11]; at 1.2 µM,1%
same,growth inhibition,[11]; at 3.7 µM,1%
same,growth inhibition,[11]; at 11.0 µM,-1%
same,growth inhibition,[11]; at 33.0 µM,0%
same,growth inhibition,[11]; at 100.0 µM,1%
same,growth inhibition,[15]; at 1.2 µM,4%
same,growth inhibition,[15]; at 3.7 µM,1%
same,growth inhibition,[15]; at 11.0 µM,3%
same,growth inhibition,[15]; at 33.0 µM,3%
same,growth inhibition,[15]; at 100.0 µM,0%
same,growth inhibition,[12]; at 1.2 µM,3%
same,growth inhibition,[12]; at 3.7 µM,3%
same,growth inhibition,[12]; at 11.0 µM,3%
same,growth inhibition,[12]; at 33.0 µM,2%
same,growth inhibition,[12]; at 100.0 µM,-1%
same,growth inhibition,[13]; [17],2%
same,growth inhibition,[13]; [18],57%
same,growth inhibition,[13]; at 50.0 µM,4.8%
same,growth inhibition,[16]; at 1.2 µM,1%
same,growth inhibition,[16]; at 3.7 µM,0%
same,growth inhibition,[16]; at 11.0 µM,-1%
same,growth inhibition,[16]; at 33.0 µM,-3%
same,growth inhibition,[16]; at 100.0 µM,-4%
